Experimental findings from PubChem BioAssay AID624351 (Southern Research Specialized Biocontainment Screening …, 2012) are described below.

About 1,400 (58%) of roughly 2,400 compounds were called active. So high a share suggests a set chosen from earlier hits. This is one part of the list. Values without a mark were called inactive.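 The calls were made as follows: active = inhibition of 30% or more at any tested dose; inconclusive = primary hits over the limit that were never retested; inactive = the rest.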

The experiment in a line: coupled detection enzyme interference, dose response, artefact control for MgcRacGAP inhibitor project, biochemical, coupled enzyme counter-screen (AID 624351).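 Also: signal is the ADP detection kit reading of free GDP without any GAP enzyme.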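 As to inhibition: 0% = median positive control wells and 100% = median negative control wells.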 The settings on record: ADP Hunter coupled enzyme counter-screen, fluorescence, no MgcRacGAP; series mostly up to 80 µM; inhibition: at the top concentration. For orientation: Counterscreens check selectivity or assay interference.
For the molecule `CC1(C)CC(=O)C(C(C2=C(O)CC(C)(C)CC2=O)c2cccs2)C(=O)C1` (stereo not drawn), the inhibition (as a rule, the change of the read-out against control, counted positive when it falls) was 1.47%.

As to `O=c1oc(-c2ccc(O)c(O)c2)cc2cccc(O)c12`, the IC50 is 20.7 µM (active).

Regarding `COc1cc(/C=C/C(=O)OCC(=O)NNC(=O)c2cc(Cl)ccc2OC)ccc1O`, the IC50 was 55.8 µM (active).

In the case of `CCOc1cc(/C=N/NC(=O)c2ccccc2-n2cccc2)ccc1O`, the IC50 was 44.9 µM (active).

For the molecule `CCOc1cc(/C=N\n2nnnc2N)ccc1O`, the IC50 is 45.1 µM (active).

`CCN(c1ccccc1)S(=O)(=O)c1ccc(Cl)c(NC(=O)CN(C)C2CCN(C)CC2)c1`: the “inhibition” value was 10.9%.

Consider `O=C(CN1CCN(c2ccc(O)cc2)CC1)Nc1ccccc1C(=O)NCCc1ccccc1`, for which the IC50 was 32.9 µM (active).

Take `O=C1N=c2ccccc2=C1c1sc(Nc2ccc(O)cc2)nc1O`: the “inhibition” value is 20.5%.

For `O=S(=O)(O)c1ccc(O)c2cc(Nc3ccccc3)ccc12`, the “inhibition” value was 17.6%.

On to `COc1cccc(-c2ncc3ccccn23)c1`, for which the “inhibition” value is 16.3%.

Consider `CCN(C=NC1=NN(c2cccc(C(F)(F)F)c2)CC1)CC`, for which the 50% inhibitory concentration (IC50) is 33 µM (active).

Take `COc1ccc2c(-c3ccccc3)cc(N3CCOCC3)nc2c1`: the “inhibition” value is -30.5%.

In the case of `COc1ccc(N=C2NC(=O)/C(=C/c3ccc(O)c(OC)c3)S2)cc1`, the IC50 was 24.1 µM (active).

In the case of `Nc1sc(-c2ccccc2)c(Cc2ccccc2)c1C(=O)O`, the IC50 was 70.5 µM (active).

For `O=c1c(-c2ccccc2)c[nH]n1-c1cccc([N+](=O)[O-])c1`, the IC50 is 41.6 µM (active).

Consider `COc1ccc(CN2CCN(Cc3ccc4ccccc4c3)CC2)cc1OC`, for which the “inhibition” value is 15%.

In the case of `CCN1C(=O)/C(=C2/C=Cc3cc(C)ccc3N2CC)N(C)C1=S`, the 50% inhibitory concentration (IC50) was 50.7 µM (active).

Consider `COc1c(-c2ccc(O)c(O)c2)oc2cc(O)cc(O)c2c1=O`, for which the IC50 was 34 µM (active).

Turning to `COc1ccc(-c2cnnc(N/N=C/c3ccc(O)c(O)c3)n2)cc1`, the IC50 is 73.9 µM (active).

As to `CC1(C)CC(=O)C(C=Nc2ccc(N)cc2)=C(O)C1`, the IC50 is 82.4 µM (active).

On to `CC1(C)O[C@@H]2[C@H](O1)[C@@H](COS(=O)(=O)O)O[C@H]2n1c(=S)[nH]c2c(=O)[nH]c(N)nc21`, for which the IC50 was 55.7 µM (active).

`COc1cc(/C=C/C(=O)OCC(=O)Nc2ccc3c(c2)OCCO3)ccc1O`: the IC50 is 29.2 µM (active).

As for `COc1cc(C(C[N+](=O)[O-])c2c(N)n(C)c(=O)n(C)c2=O)ccc1O` (stereo not drawn), the “inhibition” value was 28.1%.

As to `N#CC1(Nc2ccc(-c3ccc(NC4(C#N)CCCC4)cc3)cc2)CCCC1`, the IC50 is 11.6 µM (active).

Take `COc1ccc(NCc2ccc([N+](=O)[O-])s2)c(OC)c1`: the half-maximal inhibitory concentration (IC50) is 33.3 µM (active).

`Cc1ccc(N2C(S)=C(C#N)C(=O)NC2c2ccco2)cc1` (stereo not drawn): the “inhibition” value was 7.63%.

For `Cc1cc(C)cc(NC(=O)C(NCCN2CCOCC2)c2ccccc2)c1` (stereo not drawn), the “inhibition” value was 29.4%.

As for `CCOC(=O)Nc1ccc2c(c1)Nc1ccccc1S2`, the IC50 is 40.6 µM (active).

`Cc1ccc(NC(=O)CCC(=O)N/N=C/c2ccc(O)cc2O)cc1`: the 50% inhibitory concentration (IC50) was 61.8 µM (active).

As for `CC1N(C)c2cccc3cccc(c23)N1C`, the IC50 is 21 µM (active).

Regarding `O=C(Oc1ccc2c(c1)OCO2)c1ccc(Br)c(S(=O)(=O)N2CCOCC2)c1`, the “inhibition” value is 5.16%.

As to `O=C(COc1ccccc1C(=O)N/N=C\c1ccc(O)c(O)c1)N/N=C/c1ccc(O)c(O)c1`, the IC50 is 28.8 µM (active).

As to `CCn1c(SCC(=O)Nc2ccc(N(C)C)cc2)nnc1-c1cccc(C)c1`, the IC50 was 70.3 µM (active).

`O=C(C1=C(O)C(=O)N(c2nc3ccc(Cl)cc3s2)C1c1ccco1)c1ccco1` (stereo not drawn): the “inhibition” value is 4.28%.

Consider `C/C(CC(=O)Nc1ccc(N(C)C)cc1)=N\NC(=O)c1ccc([N+](=O)[O-])cc1`, for which the IC50 is 59.5 µM (active).

Consider `Oc1ccc(Cc2ccccc2Cl)c(O)c1`, for which the IC50 (usually the concentration that inhibits the measured activity by half) is 60.2 µM (active).

Consider `Cc1ccc(S(=O)(=O)Oc2ccc(/C=C3/C(=N)N4C(=NC3=O)SN=C4S(C)(=O)=O)cc2)cc1`, for which the “inhibition” value is 4.36%.

Turning to `COc1cccc(NS(=O)(=O)c2ccc3c(c2)C2C=CCC2C(c2ccc(C(=O)O)cc2)N3)c1` (stereo not drawn), the “inhibition” value was -25%.

As for `O=C(CN1CCCCCC1)Nc1nc2ccccc2s1`, the “inhibition” value was 13.2%.

As for `Nc1ccc2nc(CCCCc3nc4ccccc4[nH]3)[nH]c2c1`, the IC50 is 59.4 µM (active).

For `CN1C(=O)NC(c2ccc(O)cc2)C2=C1CN(c1ccc(O)cc1)C2=O` (stereo not drawn), the IC50 was 44.7 µM (active).

Consider `N#C/C(=C\c1ccc(N2CCOCC2)o1)c1nc2ccccc2[nH]1`, for which the IC50 is 13.5 µM (active).

With `CC1CCCN(CCOc2ccc3ccccc3c2Br)C1` (stereo not drawn), the “inhibition” value was 10.3%.

On to `Oc1cccc(Nc2ccccc2)c1`, for which the IC50 is 59.1 µM (active).

In the case of `COc1ccc(N2CCN(C(=O)c3ccc(Br)o3)CC2)cc1`, the “inhibition” value was 25.5%.

With `Cc1cc(O)ccc1N/C=C1\CCCC1=O`, the IC50 was 21 µM (active).

Regarding `CC(=O)N(C1=C(Cl)C(=O)c2ccccc2C1=O)c1ccc(C(=O)O)cc1`, the “inhibition” value was 0.61%.

Take `CCOc1cc(/C=N/NC(=O)C(C)Sc2ccccn2)ccc1O` (stereo not drawn): the IC50 is 44.5 µM (active).

Take `Cc1ccc2oc(=O)c(/C=C(\O)c3ccccc3)nc2c1`: the IC50 is 59.2 µM (active).

`CC(C)COc1ccc(N)cc1OCC(C)C`: the IC50 is 46.2 µM (active).

As for `Cc1nonc1C(=O)N/N=C/c1ccc(O)c(O)c1`, the IC50 is 17.7 µM (active).

Regarding `CCOc1c(C=C(C#N)C#N)c2ccccc2n1CC`, the “inhibition” value was 19.6%.

With `CCCC(=Nc1ccc(N)cc1)C1=C(O)C(C(=O)OC)C(C)(C)CC1=O` (stereo not drawn), the IC50 is 14.8 µM (active).
